KB-3-1 cytotox: kills parental KB-3-1 adenocarcinoma cells; Potency, µM (series often up to 46.1 µM), actives largely listed as cytotoxic; 1.4% of 400,000 active; KB-3-1 viability, CellTiter-Glo ATP luminescence, 72 h; further: nearly all actives have a fitted effect of over 60% in size
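Parental KB-3-1 adenocarcinoma cells in phenol-red-free DMEM with 10% FBS were pin-treated with compounds at several concentrations, incubated 72 h at 37 °C, and viability read by CellTiter-Glo luminescence; concentration-effect curves were fitted after normalization.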
TGFb inhibitor: blocks TGF-b signaling. HepG2 CAGA-GFP TGF-b/SMAD3 reporter, GFP fluorescence, 18 h; TGF-beta stimulated, 500 pg/mL final. Potency, µM (highest dose often 46.1 µM), hits mostly inhibitors. 1.2% of 410,000 active. AID 588855; further: nearly all actives have a fitted effect of over 65% in size
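First, reporter cells (HEPG2 CAGA-GFP) rested 2 h at 37 degrees C. Next, compounds were pinned in and TGF-beta added to 500 pg/mL final. After 18 h, GFP was imaged per cell and summed per well.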
KB-V1 cytotox: kills drug-selected multidrug resistant KB-V1 cells. Potency, µM (series often up to 46.1 µM), most hits filed as cytotoxic. KB-V1 MDR cells viability, CellTiter-Glo, 72 h. 3.4% of 400,000 active. AID 1347076; further: nearly all actives have a fitted effect of over 60% in size
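qHTS viability screen in drug-selected KB-V1 MDR cells: 72 h compound treatment at 37 degrees C, ATP luminescence end point.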
HepG2 viability: HepG2 cytotoxicity, counter-screen for TGF-b inhibitors; Potency, µM (top dose mostly 46.1 µM), most hits filed as cytotoxic; 0.76% of 410,000 active; HepG2 CAGA-GFP viability, ATP luminescence, 18 h; AID 588856
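CellTiter-Glo luminescence gave cytotoxicity after 18 hours at 37 degrees C. The cells were HepG2 CAGA-GFP in 1% FBS DMEM, stimulated with 500 pg/mL TGF-beta after compound addition. %Activity was normalised to no-cell wells (complete cell-killing) and DMSO (no toxicity), and curves were fitted and classified.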
HT1080NT lethal: kills 2HG-producing HT-1080-NT fibrosarcoma cells; HT-1080-NT fibrosarcoma viability, CellTiter-Glo ATP luminescence, 48 h; Potency, µM (series often up to 46.1 µM), actives largely listed as cytotoxic; 1.6% of 360,000 active; AID 686970;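 further: NT is the 2HG producing partner of a matched IDH1 knockdown line; nearly all actives have a fitted effect of over 55% in size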
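Luminescent CellTiter-Glo readout after 48 hours of compound exposure at 37 degrees C defined viability of HT-1080-NT cells. Activity was normalized to DMSO wells and cell-free media wells; concentration-response curves were fitted and assigned curve classes.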
HT1080 IDH1KD tx: HT-1080 IDH1 knockdown cell toxicity (counter line); 2% of 360,000 active; HT-1080 IDH1 knockdown viability, ATP luminescence, 48 h; AID 686971; Potency, µM (titrated, usually from 46.1 µM), usual class: cytotoxic
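Cytotoxicity counter-line: IDH1KD HT-1080, 48 h, CellTiter-Glo. Curves classed by r2, magnitude and activity.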
Numbers stand for hits; . = inactive; ? = inconclusive; / = no result given; [ ] = remark or other dose. Hits are enriched below; roughly 6.6% of the tested compounds scored in any of these assays. The call rests on the fitted dose curve; in most records, active means well fitted curve in the direction sought with a large enough effect; inconclusive means small, poorly fitted or top-dose-only effect, or another doubt; inactive means no such curve, though single readings can be large; an effect the other way counts as inactive or inconclusive.

SMILES	KB-3-1 cytotox	TGFb inhibitor	KB-V1 cytotox	HepG2 viability	HT1080NT lethal	HT1080 IDH1KD tx
Cc1cc(NCc2ccccc2)nc(-c2ccccc2O)n1	?	?	16µM	.	.	.
CC1(C(=O)Nc2ccc3c(c2)OCO3)CCN1C(=O)Cc1ccc(-c2ccccc2)cc1 (centres undefined)	12µM	.	3.3µM	.	?	?
Cc1nc(N2CCN(Cc3ccc4c(c3)OCO4)CC2)c2oc3ccccc3c2n1	?	?	?	.	?	?
CCOC(=O)CC(NC(=O)c1ccco1)c1ccc(OC)cc1 (centres undefined)	.	.	23.1µM	.	.	.
CC(C)NC(=O)Cn1c(SCC(=O)NC2CCCC2)nc2ccccc21	.	.	.	.	.	.
CCOc1cc(-c2ccc3c(c2)OCO3)cc(=[O+]CC)c2c(C)oc(C)c12	.	.	.	.	/	/
COc1ccc(-c2cc(C(F)(F)F)nc(NCc3ccco3)n2)cc1OC	.	.	2.3µM	.	.	.
COc1ccc(C(=O)NC(=S)NNC(=O)c2cnccn2)cc1	?	.	.	.	?	2.9µM
Cc1cc(C)c(S(=O)(=O)N2CCC(n3c(C(F)(F)F)nc4cccnc43)CC2)c(C)c1	.	.	.	.	/	/
COc1ccc(C(=O)Nc2ccc(N3CCCC3)cc2)cc1OC	?	.	.	.	.	?
Cc1nn(-c2nc3ccccc3n2Cc2ccccc2)c2c1C(=O)CC(C)(C)C2	?	?	20.6µM	.	.	.[9.24 µM]
O=C(CCCl)Nc1cc(SCCO)cc([N+](=O)[O-])c1	.	.	.	.	.	.
CC(C)c1ccc(NC2CCCN(C(=O)c3cccs3)C2)cc1 (centres undefined)	.	.	.	.	.	.
O=S(=O)(NCC(c1ccco1)S(=O)(=O)c1cccs1)c1ccc(F)c(C(F)(F)F)c1 (centres undefined)	/	4.5µM	/	.	/	/
O=C(NCc1ccc2c(c1)OCO2)c1ccc(C2SCC(=O)N2Cc2ccco2)cc1 (centres undefined)	.	.	21µM	.	.	.
CCCNc1ccc(C(=O)OCC)cc1[N+](=O)[O-]	16µM	.	13µM	.	.	.
Cc1cccc(C)c1NC(=O)C(Cl)=C(Cl)Cl	18.4µM	.	?	.	?	?
Cc1cccc(-n2ncc3c(N4CCCc5ccccc54)ncnc32)c1	?	.	8.2µM	.	?	?
Cc1ccc(S(=O)(=O)N(CC(=O)Nc2c(C)cccc2C)c2cccc(Cl)c2)cc1	/	?	/	.	/	/
Cc1ccc(Cn2ccc(NC(=O)c3noc4c3CCCCC4)n2)cc1	?	.	5.2µM	.	.	.
COc1ccccc1CNC(=O)CCn1nc(C)c2c(C)n(-c3ccccc3)nc2c1=O	.	.	.	.	/	/
CC(C)CN(C(=O)COC(=O)Cc1ccc(Cl)cc1)c1c(N)n(Cc2ccccc2)c(=O)[nH]c1=O	.	?	.	.	25.9µM	23.1µM
Cc1nnc(N2CCOCC2)c2nn(-c3ccccc3)c(C)c12	.	.	?	.	.	.
O=C1Nc2ccccc2C1(O)c1ccccc1 (centres undefined)	.	.	.	.	.	.
O=C(CNc1cccc2ccccc12)N/N=C/c1ccc([N+](=O)[O-])o1	?	6.3µM	.	7.9µM	?	?
SMILES	KB-3-1 cytotox	TGFb inhibitor	KB-V1 cytotox	HepG2 viability	HT1080NT lethal	HT1080 IDH1KD tx
O=[N+]([O-])c1ccc(-c2ccc(/C=N/Nc3nc(NCc4ccccc4)nc(N4CCOCC4)n3)o2)cc1	.	.	.	.	18µM	16µM
CCOc1ccc(NC(=O)CC2C(=O)N(c3ccccc3)C(=O)N2CCc2ccc(OC)cc2)cc1 (centres undefined)	.	.	.	.	/	/
O=C(NC1CCCC1)c1ccc2c(c1)N(Cc1ccc(C(F)(F)F)cc1)C(=O)c1ccccc1S2	.	?	?	.	/	/
Cc1nc(CC(=O)c2ccc(O)cc2O)cs1	.	.	.	.	.	.
Cc1cc(C)c(S(=O)(=O)c2ccc(Cl)cc2)c(Cl)n1	.	.	.	.	.	.
CCOC(=O)n1c(=O)oc2cc(S(=O)(=O)N3CCCCC3)ccc21	.	.	23.1µM	.	.	.
O=[N+]([O-])c1ccccc1S(=O)(=O)NCc1ccccn1	.	.	.	.	/	/
Cc1ccnc(NC(=O)c2ccccc2NC(=O)c2ccc(Cl)cc2Cl)c1	5.8µM	?	3.3µM	.	2.9µM	4.6µM
COc1ccccc1NS(=O)(=O)c1cc(NC(=O)C2CCCO2)ccc1C (centres undefined)	.	.	.	.	.	.
Cc1ccc(N=Cc2c(C)[nH]n(-c3nc4ccccc4[nH]3)c2=O)cc1	8.2µM	.	6.51µM	0.398µM	2.91µM	3.26µM
CCN1c2cc(C)ccc2-n2cccc2C12CCN(C(=O)Nc1cc(OC)c(OC)c(OC)c1)CC2	?	.	.	.	/	/
O=C(Nc1ccn(Cc2c(F)c(F)cc(F)c2F)n1)c1ccc(COc2cc(Cl)ccc2Cl)o1	.	.	.	.	.[9.24 µM]	?
O=C(NC(NC1CCS(=O)(=O)C1)C(Cl)(Cl)Cl)c1cccc(Cl)c1 (centres undefined)	.	.	23µM	.	.	.
COc1cc(/C=C/C(=O)N(C)CC(=O)Nc2ccccc2SC)cc(OC)c1OC	.	.	13µM	.	.	.
CC(C)OC(=O)c1cc(NC(=S)Nc2ccc([N+](=O)[O-])cc2)cc(C(=O)OC(C)C)c1	?	.	?	.	?	20.6µM
COc1cc(OC)cc(C(=O)N2CC(=O)Nc3ccc(Cl)cc3C2c2ccccc2)c1 (centres undefined)	.	?	.	.	/	/
O=C(Cn1nc(C(F)(F)F)c2c1CCCC2)Nc1ccc(F)c(Cl)c1	.	11µM	?	.	/	/
CCOC(=O)C1CCCN(C(=O)Cn2cccc2C(=O)c2ccccc2)C1 (centres undefined)	.	.	.	.	.	.
C=C(CCC(=O)c1ccccc1)C(=O)c1ccccc1	?	.	?	10µM	26µM	?
CSc1ccc(CNC(=O)Cc2csc3ccccc23)cc1	/	/	/	.	/	/
Cc1cc(Nc2cccc(F)c2)nc(-c2ccccc2O)n1	.	?	.	11µM	?	?
Cc1c(Cl)cccc1NC(=O)C(C)n1nc(C)c2c(C)n(-c3ccccc3)nc2c1=O (centres undefined)	.	.	.	.	/	/
Cc1cc(Sc2ncnc(N)c2[N+](=O)[O-])ncn1	4.6µM	?	?	.	13µM	7.3µM
O=C(c1ccc(COc2ccc(Cl)cc2)o1)N1CCN(Cc2ccc3c(c2)OCO3)CC1	.	.	10µM	.	.	.

Source: PubChem BioAssay
